Screening data: PubChem, National Center for Advancing Translational Sciences (NCATS)
KDM4E inh: inhibitors of human JMJD2E histone demethylase; JMJD2E catalytic domain, FDH-coupled NADH fluorescence (FDH is formaldehyde dehydrogenase); Potency, µM (titrated, usually from 57.1 µM), without a hit: top-dose activity change, negative = inhibition, actives largely listed as inhibitors; hit rate 1.6% among 230,000; AID 2147; active = well fitted inhibition curve with a large enough effect, not every such curve was filed as active; inconclusive = small, poorly fitted or top-dose-only effect, or another doubt; inactive = no such curve, though single readings can be large or run the other way;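 note: 0% = wells with enzyme and -100% = buffer wells without enzyme; nearly all actives have a fitted effect of over 50% in size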
RECQ1 inh-1: blocks DNA unwinding by human RECQ1. Potency, µM (series often up to 57.3 µM), without a hit: at the highest dose activity, negative = inhibition, actives largely listed as inhibitors. RECQ1 DNA unwinding, red fluorescence kinetic read. P46063. AID 2549. hit rate 0.54% among 240,000;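 note: plate controls were vehicle for no effect and no enzyme for full effect; nearly all actives have a fitted effect of over 30% in size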
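RECQ1T1 50 nM; forked duplex (20 bp + 30-nt ss tails) 200 nM, ATP 2 mM final; pH 8.0, 2 mM MgCl2, 2.5 ug/ml poly(dI-dC); 15 min compound preincubation; discontinuous kinetic read over 2 h at RT.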
TDP1 inh: blocks human tyrosyl-DNA phosphodiesterase 1 | hit rate 0.28% among 350,000 | recombinant TDP1, AlphaScreen DNA substrate cleavage | Potency, µM (series often up to 130 µM), inactives show at the highest dose activity change, negative = inhibition, actives largely listed as inhibitors; note: nearly all actives have a fitted effect of over 40% in size
Target sequence (Q9NUW8 whole entry, looked up): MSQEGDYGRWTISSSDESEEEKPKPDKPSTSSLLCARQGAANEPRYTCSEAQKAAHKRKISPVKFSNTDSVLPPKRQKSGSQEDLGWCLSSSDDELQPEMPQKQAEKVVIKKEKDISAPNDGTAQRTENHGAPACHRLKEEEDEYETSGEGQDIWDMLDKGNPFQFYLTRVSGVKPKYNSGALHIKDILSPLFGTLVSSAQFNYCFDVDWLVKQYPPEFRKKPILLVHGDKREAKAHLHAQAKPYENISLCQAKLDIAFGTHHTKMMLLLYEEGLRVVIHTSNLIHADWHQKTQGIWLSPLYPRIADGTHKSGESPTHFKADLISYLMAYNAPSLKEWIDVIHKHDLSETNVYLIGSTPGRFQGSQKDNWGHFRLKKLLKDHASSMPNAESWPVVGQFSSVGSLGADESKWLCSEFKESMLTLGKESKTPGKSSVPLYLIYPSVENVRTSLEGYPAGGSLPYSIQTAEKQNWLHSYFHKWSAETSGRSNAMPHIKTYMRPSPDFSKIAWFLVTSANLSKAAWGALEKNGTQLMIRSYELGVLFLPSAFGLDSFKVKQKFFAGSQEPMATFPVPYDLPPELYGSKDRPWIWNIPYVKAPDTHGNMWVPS
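Steps: enzyme plus compound, 15 min RT; add biotin/phosphotyrosine-FITC oligonucleotide (15 nM final), react 5 min; add donor/acceptor beads (10 ug/ml final), 10 min; read AlphaScreen. Tdp1 at 1 nM final.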
L3MBTL1 block: L3MBTL1 (human) inhibition; hit rate 0.66% among 230,000; Potency, µM (titrated, usually from 57.1 µM), inactives show top-dose activity, negative = inhibition, usual class: inhibitors; AlphaScreen L3MBTL1–H3K9me1 peptide binding; note: nearly all actives have a fitted effect of over 60% in size
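Displacement of a biotinylated histone H3(1-15) peptide monomethylated at Lys9 (75 nM) from L3MBTL1 (50 nM) was measured by AlphaScreen after a 30 min room-temperature compound incubation; cefsulodin titration served as intraplate control.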
BLM inh-1: Bloom syndrome helicase (human) inhibition; hit rate 0.2% among 350,000; Potency, µM (top dose mostly 56.1 µM), for the others: top-dose activity change, negative = inhibition, most hits filed as inhibitors; recombinant BLM DNA unwinding, fluorescence dequenching; P54132;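 note: plate controls were vehicle for no effect and no enzyme for full effect; nearly all actives have a fitted effect of over 35% in size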
APE1 inh-1: APE1 (human) endonuclease inhibition; P27695; recombinant APE1, TAMRA/BHQ-2 abasic DNA cleavage fluorescence; Potency, µM (highest dose often 65.8 µM), for the others: top-dose activity change, negative = inhibition, actives largely listed as inhibitors; hit rate 0.35% among 350,000; AID 2517;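 note: plate controls were vehicle for no effect and reference inhibitor for full effect; nearly all actives have a fitted effect of over 55% in size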
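Quantitative HTS: incision of a TAMRA/BHQ-2 double-stranded substrate bearing a tetrahydrofuran abasic site by 0.75 nM APE1 raises fluorescence. Substrate 50 nM final, added after 15 min compound preincubation at room temperature; progress as third-minus-first kinetic read difference.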
APE1 dye cs: displaces fluorescent dye from DNA, flagging APE1 artifacts; shares compounds with APE1 inh-1; hit rate 7% among 480; Potency, µM (titrated, usually from 28.5 µM), for the others: at the highest dose activity change, negative = inhibition, usual class: inhibitors; DNA fluorescent dye displacement counterscreen, fluorescence;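 note: loss of thiazole orange fluorescence as the dye is displaced from duplex DNA; 0% = ThO with dsDNA and no compound and -100% = ThO without dsDNA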
EndoIV counter: counter-screen for APE1 inhibitors: inhibitors of E. coli endonuclease IV | Potency, µM (doses to about 27.1 µM), inactives show at the highest dose activity change, negative = inhibition, actives largely listed as inhibitors | hit rate 4% among 560 | AID 2565 | E. coli Endo IV, fluorogenic AP-site DNA cleavage | shares compounds with APE1 inh-1;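 note: plate controls were uninhibited enzyme wells for no effect and no enzyme buffer wells for full effect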
APE1 inh-2: APE1 (human) endonuclease inhibition, confirmation. purified APE1, fluorogenic abasic-site DNA cleavage. hit rate 44% among 750. Potency, µM (series often up to 57.1 µM), for inactives: at the top dose activity change, negative = inhibition, usual class: inhibitors. shares compounds with APE1 inh-1; note: nearly all actives have a fitted effect of over 30% in size
APE1 FP: displaces DNA from human APE1 in FP assay | APE1 binding to TAMRA-labelled double-stranded DNA, fluorescence polarization displacement | AID 2573 | shares compounds with APE1 inh-1 | Potency, µM (doses to about 28.5 µM), for the others: top-dose activity, negative = inhibition, most hits filed as inhibitors | hit rate 7% among 480
BLM inh-2: confirmation of inhibitors of human Bloom syndrome helicase BLM; Potency, µM, without a hit: max response, negative = inhibition, most hits filed as inhibitors; shares compounds with BLM inh-1; hit rate 40% among 220; BLM DNA unwinding, fluorescence quenching, biochemical;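 note: strand separation dequenches TAMRA so unwinding raises red fluorescence; series mostly up to about 69 µM; nearly all actives have a fitted effect of over 45% in size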
RECQ1 conf: confirmation of human RECQ1 helicase inhibitors; shares compounds with RECQ1 inh-1; RECQ1 helicase DNA unwinding, fluorescence; Potency, µM (doses to about 229 µM), without a hit: at the top dose activity change, negative = inhibition, most hits filed as inhibitors; hit rate 28% among 610; note: nearly all actives have a fitted effect of over 45% in size
ADP FP counter: ADP displacement flagged in RECQ1 inhibitor counter-screen | shares compounds with RECQ1 inh-1 | ADP fluorescence polarization displacement counterscreen | Potency, µM (doses to about 228 µM), for the others: at the highest dose activity change, negative = inhibition, actives largely listed as inhibitors | hit rate 27% among 530; note: nearly all actives have a fitted effect of over 45% in size
RECQ1 inh-2: confirmation of human RECQ1 helicase inhibitors; shares compounds with RECQ1 inh-1; AID 504841; hit rate 15% among 1,100; Potency, µM (doses to about 119 µM), for the others: top-dose activity, negative = inhibition, hits mostly inhibitors; recombinant RECQ1 DNA unwinding, red fluorescence; note: nearly all actives have a fitted effect of over 50% in size
Starred values were filed as active, the others as inactive; i = inactive; ? = inconclusive; . = no result given; ! = repeats disagree; [ ] = dose if it differs, or a comment. The full list was thinned out, with hits kept by preference. Unless noted, calls come from the whole dose curve; as a rule, active = well fitted curve in the direction sought with a large enough effect; inconclusive = small, poorly fitted or top-dose-only effect, or another doubt; inactive = no such curve, though single readings can be large; an effect the other way counts as inactive or inconclusive. Unless noted, % is set by controls: 0 for no effect and ±100 for the full control effect; potency is the fitted concentration of half-maximal effect.

SMILES	KDM4E inh	RECQ1 inh-1	TDP1 inh	L3MBTL1 block	BLM inh-1	APE1 inh-1	APE1 dye cs	EndoIV counter	APE1 inh-2	APE1 FP	RECQ1 conf	ADP FP counter	others
COc1cc2c(ccc3cc(OC)c(OC)c(O)c32)cc1O	?	11µM*	.	.	25µM*	0.71µM*	?	?	0.63µM*	?	40µM*	50µM*
CC(=O)Nc1ccc(C(=O)N/N=C/c2cc(Br)cc(Br)c2O)cc1	-8%	i	2%	-12%	-2%	-3%	.	.	.	.	.	.
O=c1c(-c2ccc(F)cc2)nc2cnc(N3CCNCC3)nc2n1-c1ccccc1	.	20%	.	.	-8%	-3%	.	.	.	.	.	.
COc1ccc(C(=O)CC(=O)c2ccc(C(C)(C)C)cc2)cc1	-17%	32µM*	20µM*	.	-15%	8.9µM*	?	-3%[57.1 µM]	7.9µM*	?	13µM*	?	RECQ1 inh-2=?
Cc1ccc2c(=O)c3ccccc3n(CCCN)c2c1C	.	32µM*!	17%	.	29%	4.5µM*!	14µM*	-91%[57.1 µM]	8.9µM*	-80%[57.1 µM]	.	.	RECQ1 inh-2=18µM*
O=C(Nc1nc(-c2ccco2)c(-c2ccco2)s1)C1CC(=O)N(c2ccc3c(c2)OCCO3)C1 (centres undefined)	?	7.9µM*	?	?	14µM*	2.5µM*	11µM*	8%	?	-3%	28µM*	40µM*	RECQ1 inh-2=?
CC1(C)SC2C(N3C(=O)C(c4ccccc4)NC3(C)C)C(=O)N2C1C(=O)O (centres undefined)	?	14µM*	?	.	-7%	.	-8%[57.1 µM]	14%[57.1 µM]	?	?	89µM*	32µM*
O=C(O)CCC(=O)N1CCc2cc(S(=O)(=O)NC3CCCc4ccccc43)ccc21 (centres undefined)	-20%	-13%	5%	50%	4%	-1%	.	.	.	.	6%	-1%
CN(C)c1ccc(NC(=O)CSc2nc3ccsc3c(=O)n2CCCCCC(=O)O)cc1	.	.	-13%	.	2%	.	.	.	.	.	.	.
CCN(CC)S(=O)(=O)c1ccc2c(c1)nc(CCC(=O)O)n2CC	4%	i	0%	11%	4%	-1%	.	.	.	.	10%	5%
O=C(CSc1nc(-c2ccc(F)cc2)nc2c1Cc1ccccc1O2)Nc1ccc(C(=O)O)cc1	?	?	5µM*	5µM*	8.9µM*	?	3.2µM*	?	4.5µM*	-38%	.	.	BLM inh-2=29µM*
CCOc1ccc(C(=O)CSc2nnc3ccccn23)cc1	1%	-8%	3%	.	1%	-5%	.	.	.	.	.	.
CCn1c(SCC(=O)O)nc2sc3c(c2c1=O)CCC3	-5%	?	.	.	-8%	22µM*	-5%	12%	?	-8%	.	.	RECQ1 inh-2=?
COc1ccc(NC(=O)c2c(NCc3ccc(C)o3)sc3c2CCC(C)C3)cc1 (centres undefined)	.	.	7%	.	-10%	.	.	.	.	.	.	.
C[C@@]1(C(=O)O)NCCc2cc(O)c(O)cc21	?	2.5µM*	.	.	8.9µM*	1.8µM*	-12%[57.1 µM]	161%[57.1 µM]	-2%	20%[57.1 µM]	-58%	?
Cc1cccc(CN2CC34CCC(CC3S2(=O)=O)O4)c1 (centres undefined)	.	i	9%	.	-1%	18%	.	.	.	.	.	.
O=S(=O)(Nc1nc2ccccc2nc1Nc1ccc(N2CCOCC2)cc1)c1cc(Cl)ccc1Cl	1%	?	5%	0%	-9%	-4%	.	.	.	.	.	.	RECQ1 inh-2=-12%
Cc1cccc(N2CCN(S(=O)(=O)c3ccc4c(c3)CCN4C(=O)CCC(=O)O)CC2C)c1 (centres undefined)	1%	-8%	-11%	.	-5%	-4%	.	.	.	.	?	?
CC(=O)N1c2ccc(S(=O)(=O)N(C)Cc3ccco3)cc2CC1C (centres undefined)	.	.	1%	.	-3%	1%	.	.	.	.	.	.
COCCCn1c(=O)/c(=C\c2ccccc2OC(C)C)s/c1=C(/C#N)C(=O)Nc1ccc(C(=O)O)cc1	-8%	?	-10%	-9%	-8%	-2%	.	.	.	.	.	.	RECQ1 inh-2=?
S=C(Nc1ccc2nsnc2c1)NC1CCCCC1	-6%	i	4%	7%	13µM*	-7%	.	.	.	.	.	.	BLM inh-2=-11%
COc1ccc(N2Cc3cccc(C(=O)O)c3C2=O)cc1	?	14µM*	8.9µM*	.	16µM*	13µM*	4%	-1%	4µM*	?	25µM*	-32%[91.9 µM]	BLM inh-2=16µM*;RECQ1 inh-2=4.5µM*
